Assay outcomes: PubChem, The Scripps Research Institute Molecular Screening Center
In the library only some 2% were active in any assay of this set; here they are far more common.
M1 ag parental = counter-screen for M1 agonists: effect in parental CHO-K1 cells; Fluo-8 calcium fluorescence; scaled to maximal ATP response, vehicle zero; activation, % at 3 µM; 360,000 compounds, 0.48% hits; in the data active = activation above about 15%;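 note: untransfected CHO-K1 host cells lacking M1 receptor as counterscreen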
CHO-K1 Ca antag = counter-screen for M1 antagonists: effect in parental CHO-K1 cells; AID 602250; 360,000 compounds, 0.6% hits; inhibition, % at 3 µM; ATP-induced calcium, Fluo-8 fluorescence;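 active = inhibition above a per-plate cutoff, the plate's mean sample inhibition plus 3 SD, cut at about 24% in these data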;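 note: 0% = DMSO plus EC80 ATP and 100% = DMSO alone without ATP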
M4 ag = CHRM4 agonism in calcium assay; CHO-K1 hM4/Gqi5, Fluo-8 calcium fluorescence; vehicle 0%, full acetylcholine response 100%; activation, % at 3 µM; 360,000 compounds, 0.14% hits;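 active = activation above the run mean over all test wells plus 3 SD, cut at about 32% in these data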;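 note: peak over basal fluorescence ratio per well then scaled between controls; 0% = DMSO wells and 100% = acetylcholine at EC100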
Target sequence (P08173 whole entry, looked up): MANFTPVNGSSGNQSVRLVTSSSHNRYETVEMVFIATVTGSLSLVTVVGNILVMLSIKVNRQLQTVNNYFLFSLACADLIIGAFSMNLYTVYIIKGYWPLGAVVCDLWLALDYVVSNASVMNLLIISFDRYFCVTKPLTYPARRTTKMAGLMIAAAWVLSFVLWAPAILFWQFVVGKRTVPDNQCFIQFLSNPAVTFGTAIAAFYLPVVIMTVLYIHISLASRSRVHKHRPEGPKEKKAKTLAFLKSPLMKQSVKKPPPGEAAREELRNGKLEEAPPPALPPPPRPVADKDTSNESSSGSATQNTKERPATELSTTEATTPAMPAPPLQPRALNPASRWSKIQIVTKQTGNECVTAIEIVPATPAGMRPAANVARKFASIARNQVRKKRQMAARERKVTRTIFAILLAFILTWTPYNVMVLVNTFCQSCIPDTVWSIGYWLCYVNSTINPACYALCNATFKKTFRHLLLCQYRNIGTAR
CHO-K1 Ca PAM = counter-screen for M1 PAMs: effect in parental CHO-K1 cells. 360,000 compounds, 0.02% hits. activation, % at 3 µM. AID 602247. ATP EC20, Fluo-8 calcium fluorescence; 0% at ATP EC20, 100% at ATP max;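 active = activation above the run cutoff, the mean activation of all test compounds plus 3 SD, cut at about 40% in these data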;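 note: peak over basal fluorescence ratio in a 140 s read after ATP addition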
M4 PAM = potentiates acetylcholine response at human M4 receptor. P08173. CHO-K1 hM4/Gqi5, Fluo-8 calcium fluorescence, ACh EC20; 0% = ACh EC20, 100% = maximal ACh. activation, % at 3 µM. 360,000 compounds, 0.4% hits;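 active = activation above its plate's cutoff, the mean activation of sample wells plus 3 SD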
M4 antag = CHRM4 antagonism in calcium assay; P08173; CHO-hM4 cells, ACh EC80, Fluo-8 calcium fluorescence; inhibition, % at 3 µM; AID 624125; 360,000 compounds, 0.73% hits;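 active = inhibition above its plate's cutoff, the mean inhibition of sample wells plus 3 SD, cut at about 27% in these data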;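 note: 0% = acetylcholine EC80 with DMSO and 100% = DMSO without agonist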
Numbers without * were called inactive.

SMILES	M1 ag parental	CHO-K1 Ca antag	M4 ag	CHO-K1 Ca PAM	M4 PAM	M4 antag
CN1/C(=C\C=C2/SC(=S)NC2=O)C(C)(C)c2ccccc21	71.9*	59.1*	65.0*	-18.6	-28.6	44.5*
Cc1cc(C)c(NC(=O)Cn2nnc(C(=O)NCc3ccc4c(c3)OCO4)c2N)c(C)c1	0.5	-13.1	0.8	11.9	-3.7	4.5
CCOC(=O)c1ccc(NC(=O)c2ncn3c2C(=O)NC[C@@H]3C)cc1	0.1	-8.9	1.7	14.0	0.6	-4.5
O=C(COC(=O)c1ccc2c(c1)OCO2)Nc1ccccc1F	0.4	2.7	2.1	-18.8	3.9	-4.5
O=C(Nc1ccc(Cl)cc1)c1csc(-c2ccncc2)n1	3.5	-10.1	5.3	19.7	6.1	-4.3
CCCCN(CCCC)c1ccc(C(=O)c2ccccc2C(=O)O)c(O)c1	15.3*	-0.7	34.2*	8.4	-25.9	21.3
CCN(CC)CCCNc1nc2cc(OC)c(OC)cc2c2nc(-c3ccccc3)nn12	0.0	8.0	1.8	-4.8	16.6*	-4.4
Cc1nn(Cc2c(Cl)cccc2Cl)c(C)c1NC(=O)CCCn1nc(C)c([N+](=O)[O-])c1C	4.2	-1.4	6.3	17.8	-5.1	-1.2
COc1ccc2c(c1)CCc1sc(NC(=O)c3ccco3)nc1-2	0.0	1.8	2.4	17.0	28.2*	-30.0
Cc1ccc(S(=O)(=O)c2ccc([N+](=O)[O-])o2)cc1	-0.2	0.9	0.3	0.4	-5.5	36.1*
COc1ccc(CCCN2CCC(CN3C(=S)NC[C@@H]3Cc3ccccc3)CC2)cc1OC	0.1	6.4	-0.4	-8.8	-6.7	15.3
COc1cc(NC(=O)C2(C)CCCN2C(=O)C(C)C)cc(OC)c1OC (centres undefined)	0.1	0.2	0.7	6.1	1.1	0.2
O=S(=O)(c1ccccc1)N1CCC(O)(CSc2ccc(Cl)cc2)CC1	5.9	28.9*	9.2	-15.7	-9.6	12.8
O=C(Nc1ccc(O)c2c(=O)cc(-c3cccc(Cl)c3)oc12)c1ccc(F)cc1	1.1	-8.9	0.9	7.2	2.1	-6.2
Fc1c(CSC(=S)N2CCOCC2)cccc1CSC(=S)N1CCOCC1	16.3*	-2.6	1.5	11.7	-1.8	3.4
O=C(NC(c1ccc(-c2ccccc2)cc1)c1cnccn1)C1CCN(Cc2cccc(C(F)(F)F)c2)CC1 (centres undefined)	3.2	-5.3	15.6	14.7	-7.3	5.4
O=C(c1cnn2c(C(F)F)cc(C3CC3)nc12)N1CCc2ccccc2C1	2.8	9.8	10.9	9.2	-12.3	-6.3
O=C1CC(=C(c2ccccc2)c2ccccc2)C(=O)N1CCCN1CCN(c2cccc(Cl)c2)CC1	0.2	-18.8	-1.0	21.5	-21.7	28.1*
COc1ccc(CCNc2ncnc3sccc23)cc1OC	17.4*	33.5*	21.3	-4.5	-23.9	40.3*
CC(=O)NC(c1cccc(F)c1)c1nc(-c2cccc(C(C)C)c2)cs1 (centres undefined)	1.1	-4.9	2.7	9.3	-1.7	1.1
O=C(NNC(=S)NC(=O)c1ccc(Br)cc1)c1cccc([N+](=O)[O-])c1	20.9*	-11.1	7.4	7.1	5.8	2.1
COC(=O)c1[nH]c2c(c1C)C(=O)CC(c1ccc(OC)c(OC)c1)C2 (centres undefined)	23.2*	11.1	8.4	-6.0	2.2	1.0
OC(COC(c1ccc(Cl)cc1)c1ccc(Cl)cc1)CN1CCc2ccccc2C1 (centres undefined)	16.0*	-6.7	1.9	28.7	-7.4	-8.2
COC(=O)c1cc2c(s1)-c1ccc(OC)cc1CC2	5.6	-7.0	12.3	-5.5	-21.7	1.9
O=C(CCN1CCCCCC1)c1ccccc1	0.2	-7.1	0.2	17.7	-1.2	0.0
SMILES	M1 ag parental	CHO-K1 Ca antag	M4 ag	CHO-K1 Ca PAM	M4 PAM	M4 antag
COc1cccc(C2CC(=O)Nc3cc(C)c(C)cc32)c1 (centres undefined)	3.1	-5.6	2.8	6.5	2.3	-9.8
Cc1ncsc1CCOC(=O)c1ccccc1	-0.3	6.2	0.3	-6.0	8.8	5.3
O=C(CCCN1C(=O)c2ccccc2C1=O)Nc1ccc(S(=O)(=O)N2CCOCC2)cc1	0.7	8.1	2.2	-5.1	11.2	27.5*
C=CCOn1c(=O)c(-c2ccc(OCC)cc2)[n+]([O-])c2ccccc21	4.8	-11.1	0.4	9.4	6.8	0.2
CC(C)OCCCNc1nc(Cl)nc2c1cnn2C	0.1	-13.0	1.5	9.0	0.5	-5.0
C=C(C)CSc1nnc(-c2cc(OC)c(OC)c(OC)c2)n1N	0.7	-2.6	0.8	18.5	-4.7	-1.4
O=C(NCCO)c1ccc2nc(-c3ccco3)c(-c3ccco3)nc2c1	-0.1	-1.1	-0.1	11.2	6.6	1.6
COc1cc2c(cc1NC(=O)CN1C(=O)NC3(CCc4ccccc43)C1=O)oc1ccccc12 (centres undefined)	1.1	-3.5	12.5	24.5	2.7	38.4*
COc1ccc(NC(=O)CCN2CCN(S(=O)(=O)c3ccc(C(C)C)cc3)CC2)cc1	18.2*	-38.2	7.5	21.4	6.6	-20.7
COC(C/C=C\[C@H](O)[C@H](C)OCc1ccccc1)OC	1.0	-7.7	2.3	11.3	20.7	-8.3
Cc1ccc(Nc2nc3nonc3[nH]c2=O)cc1C	4.8	4.4	4.2	5.8	-2.8	6.5
O=C(c1[nH]c(C(F)(F)F)nc1-c1ccccc1)N1CCN(c2ccc(C(F)(F)F)cn2)CC1	3.0	-10.8	7.1	-0.6	-4.9	0.1
COc1ccc(Nc2nc(Nc3ccc(OC)cc3)nc(-n3[nH]c(=O)c(C)c3C)n2)cc1	2.6	11.7	9.7	7.5	-9.2	28.2*
COc1cccc(NC(=O)C2C3C=CC(O3)C2C(=O)NCc2cccnc2)c1 (centres undefined)	0.1	0.6	0.4	-2.7	36.5*	2.2
CC1Sc2ccc(S(=O)(=O)N3CCC(C(=O)Nc4ccc(Cl)cc4)CC3)cc2NC1=O (centres undefined)	8.8	31.3*	14.4	-19.6	-12.2	30.0*
CCc1ccc(NC(=O)C(CC)c2ccccc2)cc1 (centres undefined)	18.9*	-4.2	23.7	23.7	-1.4	3.6
CC(=O)c1c(N2CCCCC2)nc(=S)n(-c2ccccc2)c1C	-0.1	-5.1	1.1	5.9	-8.7	19.4
COc1ccccc1N(Cc1ccccc1)S(=O)(=O)c1cccc(C(=O)NCC2CCCO2)c1 (centres undefined)	0.8	-7.1	4.5	9.2	-3.8	-3.8
COCCn1c(=NC(=O)CCS(=O)(=O)c2ccccc2)sc2ccccc21	2.7	13.1	8.6	-16.7	-3.5	1.9
